# In the library only some 0.93% were active in any assay of this set; here they are far more common.
# TR SRC2 fluor cs = Total Fluorescence Counterscreen for Inhibitors of the Interaction of Thyroid Hormone Receptor and Steroid Receptor Coregulator 2 | TRb/SRC2 Texas Red total fluorescence interference | Potency, µM (titrated, usually from 106 µM) | hit rate 0.29% among 280,000 | AID 1479, 2009; active = well fitted curve in either direction with a large enough effect; inconclusive = small, poorly fitted or top-dose-only effect
#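 Human TRβ ligand-binding domain (0.6 uM) and Texas Red SRC2 peptide (20 nM) in Tris buffer with 1 uM T3 and 5% DMSO were incubated with pinned compound for 5 hr at ambient temperature. Total fluorescence was computed as S + 2P (555/632 nm).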
# TRb-SRC2 inh = qHTS for Inhibitors of the Interaction of Thyroid Hormone Receptor and Steroid Receptor Coregulator 2; Thyroid hormone receptor beta (Homo sapiens), P10828; TRbeta-SRC2 peptide binding, fluorescence polarization; receptor liganded with 1 µM T3; Potency, µM (highest dose often 106 µM), most hits filed as inhibitors; hit rate 0.065% among 280,000; AID 1469, 2008; active = well fitted inhibition curve with a large enough effect; inconclusive = small, poorly fitted or top-dose-only effect, or effect the other way; note: nearly all actives have a fitted effect of over 50% in size
# Target sequence (P10828 whole entry, looked up): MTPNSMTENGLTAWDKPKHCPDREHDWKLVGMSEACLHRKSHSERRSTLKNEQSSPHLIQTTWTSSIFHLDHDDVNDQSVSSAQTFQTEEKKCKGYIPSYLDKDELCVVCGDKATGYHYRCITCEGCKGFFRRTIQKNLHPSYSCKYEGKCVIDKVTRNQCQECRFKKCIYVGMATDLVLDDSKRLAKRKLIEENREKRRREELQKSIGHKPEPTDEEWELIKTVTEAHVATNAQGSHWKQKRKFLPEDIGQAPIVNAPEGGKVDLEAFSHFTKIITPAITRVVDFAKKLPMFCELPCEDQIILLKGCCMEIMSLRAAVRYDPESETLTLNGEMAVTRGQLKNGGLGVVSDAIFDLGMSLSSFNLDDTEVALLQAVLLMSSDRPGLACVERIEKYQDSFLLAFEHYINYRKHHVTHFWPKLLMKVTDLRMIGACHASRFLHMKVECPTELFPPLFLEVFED
#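 Fluorescence polarization of 20 nM Texas Red SRC2 peptide (20-aa NR interaction domain) bound to 0.6 uM human TRb ligand-binding domain, with 1 uM T3, after 5 hr at ambient temperature; inhibition seen as decreased polarization.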
# FBPA coupling cs = qHTS Assay for Inhibitors of Fructose-1,6-bisphosphate Aldolase from Giardia Lamblia: Coupling assay counterscreen | coupling enzyme system counterscreen, AmpLite Red fluorescence | activity change, negative = inhibition, % at 58.2 µM, hits read low | hit rate 0.67% among 290,000 | AID 2472, 2010; in the data active = activity change below about -30%
#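 Counterscreen lacking aldolase: glyceraldehyde-3-phosphate coupling-enzyme reagent preincubated 10 min at RT with compound (at 57.5 uM final), then substrate/coupling system with AmpLite Red added; fluorescence read at 525/598 nm after 20 min RT.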
# RGS12 GoLoco inh = qHTS Assay for Inhibitors of RGS12 GoLoco Motif Activity (Red Fluorophore); Guanine nucleotide-binding protein G(i) subunit alpha-1 (Homo sapiens), P63096; Gai1:RGS12 GoLoco peptide FP, rhodamine, 10 min; Potency, µM (titrated, usually from 61.6 µM), actives largely listed as inhibitors; hit rate 0.44% among 230,000; AID 880, 2007; active = well fitted inhibition curve with a large enough effect, not every such curve was filed as active; inactive = no such curve, though single readings can be large or run the other way; note: nearly all actives have a fitted effect of over 30% in size
# A number is an active result; – = inactive; ? = inconclusive; · = no result given; ! = not confirmed by another sample; [ ] = dose if it differs, or a comment.
SMILES,TR SRC2 fluor cs,TRb-SRC2 inh,FBPA coupling cs,RGS12 GoLoco inh
CCCCNC(=O)Cn1c(=O)n(C)c2ccccc21,–,–,–,–
Cc1cc(N2CCOCC2)nc2ccc(NC(=O)CCC(=O)N3CCC(C)CC3)cc12,–,–,-33.0,·
CCc1ccccc1NS(=O)(=O)c1ccc2c(c1)CCCN2C(=O)C1CCC1,?,–,·,·
CCCNC(=O)Cn1c(=O)n(C)c2ccccc21,45µM[fluorescent],32µM,–,–
O=C(COC(=O)c1ccc2c(c1[N+](=O)[O-])C(=O)c1ccccc1C2=O)NC1CC1,–,–,-33.3,–
CCCn1c(O)c(CN2CCCCC2)c(C)c(C#N)c1=O,–,–,-40,–
O=C(NCCO)Nc1ccc2nc(-c3ccco3)c(-c3ccco3)nc2c1,–,–,-36.0,–
Cc1c(C2=CCN(S(=O)(=O)c3ccc(Br)cc3)CC2)c2ccccc2n1C,28µM[fluorescent],?,–,–
CCOc1ccccc1C(=O)Nc1c[nH]c(=O)[nH]c1=O,·,·,-33,·
O=C(Nc1ccc2nc(-c3ccco3)c(-c3ccco3)nc2c1)N1CCN(c2ccccn2)CC1,–,–,-40.9,–
Nc1ccc2nc(CN3CCOCC3)[nH]c2c1,–,–,-32,–
CCC1=C(c2ccc(C)cc2)S(=O)(=O)N=C1N1CCC(C(=O)N2CCCCC2)CC1,–,–,·,·
Cc1nc2ccc(NC(=S)NCCCO)cc2nc1C,–,–,-30,–
CC(C)(C)C1CCC(O)CC1 (configuration not stated),–,–,·,·
COC(=O)c1ccc(NC(=O)CN(Cc2ccccc2)S(=O)(=O)c2ccc(C)cc2)cc1,–,–,·,·
O=C1c2ccccc2C(=O)c2c(NC(=O)c3ccc4c5c(ncnc35)-c3ccccc3C4=O)cccc21,·,·,·,–[14.2 µM]
CC(=O)OC1C2CCC1C([N+]1(C)CCCCC1)CC2 (configuration not stated),–,–,–,14µM
COc1cc2[nH]c3c(Cl)ncnc3c2cc1OC,–,–,-42.8,–
O=C(N/N=C/c1ccc(O)c(O)c1)N/N=C/c1ccc(O)c(O)c1,·,·,–,·
CCOC(=O)N1CCC(NC(=O)c2oc3c(c2C)-c2[nH]ncc2CC3)CC1,–,–,-41,–
COC(=O)CCC(=O)OC1(C)C(=O)C=C2C=C(C3CC3)N(Cc3ccco3)C=C2C1=O (configuration not stated),–[11.2 µM],–[11.2 µM],–,–[14.2 µM]
CCn1c(C)nc2cc(C(=O)NNC(=O)CCC3CCCCC3)ccc21,3.55µM[quencher],?,–,–
CCc1ccc(CNc2ncnc3onc(-c4ccc(Cl)cc4)c23)cc1,–,–,·,·
COc1ccc(Nc2c([N+](=O)[O-])ccc3c2=NC2(CCCCC2)N=3)cc1,–,–,-34,–
CC1(C)Cc2ccccc2C2=C(C(=O)N3CCCCCC3)C(=O)C(=O)N21,–,–,-42,–
SMILES,TR SRC2 fluor cs,TRb-SRC2 inh,FBPA coupling cs,RGS12 GoLoco inh
Cc1ccc(CSc2nc3c(c(=O)[nH]2)C(c2cccc(F)c2F)CC(=O)N3)cc1 (configuration not stated),8.9µM[quencher],?,·,·
CC(C)[C@@H](OCc1ccccc1)[C@H](C)/C=N\O[C@@H](C)c1cn([C@H](CO)Cc2ccccc2)nn1,–[11.2 µM],–[11.2 µM],–,·
COc1ccc(-c2c(C(=O)O)nc3ccccc3c2C(=O)O)cc1,–,–,-34,–
OCCCNCc1ccncc1,·,·,·,–[14.2 µM]
COc1ccc(-c2noc(-c3ccc(C)cc3Cl)n2)cc1OC,0.126µM[quencher],–,·,·
O=C(CSc1ccc(-c2ccco2)nn1)N1CCCC1,–,–,–,–
CCOC(=O)C1=C(c2ccccc2)OC(N)=C(C#N)C1c1cccnc1 (configuration not stated),–,–,–,–
Cc1ccnc(NS(=O)(=O)c2ccc(NC(=O)C(C)(C)Oc3ccc(Cl)cc3)cc2)n1,–,–,·,·
Cc1ccc(C)c(N2CCN(c3ncnc4c3nc3n4CCCC3)CC2)c1,20µM[quencher],–,·,·
NC(=S)Nc1cccc2cnccc12,–,–,–,–
COc1cc(NC(C)CCCN)c2ncccc2c1 (configuration not stated),–,–,–,–
Nc1c(-c2ccccc2)nc(Cl)nc1-c1ccccc1,–,–,–,–
COc1cc(O)c2c(c1)oc(=O)c1c3cc(O)c(O)cc3oc21,35µM[quencher],?,–,·
[N-]=C=C1C(=O)NC(=O)C([n+]2ccc(-c3ccncc3)cc2)C1c1ccccc1C(F)(F)F (configuration not stated),–,–,-65,–
CC[n+]1c(/C=C(\C)Nc2ccccc2)sc2ccccc21,–,–,–,–
CN(C)c1ccc(/C=C/c2ccc3c4ccccc4ccc3[n+]2-c2ccccc2)cc1,13µM[fluorescent],?,–,–
[O-]/C(=C(\C(=S)Nc1cccc2ccccc12)[n+]1ccccc1)c1ccc(Cl)s1,–,–,-39.5,–
Cc1cc(Nc2ccc(O)cc2)ccc1N,–,?,·,28µM
CCCNC(=S)Nc1ccc2nc(-c3ccccn3)c(-c3ccccn3)nc2c1,–,–,-54,–
C=CCCCCCCCCCCCC,–,–,·,·
Cc1noc(C)c1-c1nccc(N2CCNCC2)n1,–,–,–,–
CN(C)CCNCCN,·,·,·,–[14.2 µM]
CCN(CC)S(=O)(=O)c1ccc2c(c1)N(CC(=O)N1CCN(c3cccc(Cl)c3)CC1)C(=O)CO2,–,–,·,·
CN(CC(=O)NCc1ccc(F)cc1)S(=O)(=O)c1ccc2[nH]c3c(c2c1)CCCC3,17.8µM[quencher],–,·,·
O=[N+]([O-])c1ccc2c(c1)N([O-])C1(CCCCC1)[N+]2=O,–,–,-51,–
SMILES,TR SRC2 fluor cs,TRb-SRC2 inh,FBPA coupling cs,RGS12 GoLoco inh
Cc1ccc(SCCC(=O)N/N=C/c2cccnc2)cc1,–,–,-32,–
Cc1c(Cl)cccc1NC(=O)Nc1ccc2snnc2c1,–,–,·,·
Cn1c(=O)c2[nH]c(-c3ccccc3)c(O)c2n(C)c1=O,–,–,–,–
C[C@H](N)C(=O)N[C@@H](Cc1ccc(F)cc1)C(=O)N[C@@H](CCCN=C(N)N)C(=O)N[C@@H](CC1CCCCC1)C(=O)N[C@@H](CCCCN=C(N)N)C(=O)N[C@@H](Cc1ccc(O)cc1)C(N)=O,–,–,–,·
N#CC(C#N)=c1ccc2c(c1)NC1(CCCCC1)N=2,44.7µM[fluorescent],?,–,–
Fc1ccc(CNc2ncnc3onc(-c4ccc(F)cc4)c23)cc1,–,–,·,·
CC1(C)CC(=O)C=C(N2CCN(C3=CC(=O)CC(C)(C)C3)CC2)C1,–,–,–,–
